From PubChem
Only a selection was taken, and hits are over-represented in it overall.
TbPYK inhibitor = blocks Trypanosoma brucei pyruvate kinase. Q57TT1. TbPYK enzyme, Kinase-Glo Plus ATP luminescence, 45 min. Potency, µM (top dose mostly 76.8 µM), actives largely listed as inhibitors. 410,000 compounds, 0.12% hits; also: nearly all actives have a fitted effect of over 50% in size
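T. brucei PYK with substrate was exposed to pin-transferred compounds across a concentration series, then started with 130 uM ADP (final). After 45 min at room temperature, Kinase-Glo Plus luminescence was read, normalized and curve-fitted.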
LmPK inh = blocks Leishmania mexicana pyruvate kinase activity | purified LmPK, Kinase-Glo ATP luminescence, 1 h | Q27686 | 290,000 compounds, 0.37% hits | Potency, µM (top dose mostly 57.5 µM), usual class: inhibitors | AID 1721
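Pyruvate kinase activity monitored as ATP production (luciferase luminescence). Conditions: 0.1 nM enzyme, 0.5 mM PEP, 0.1 mM ADP, 1 h, RT; normalized against uninhibited and no-enzyme wells.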
Giardia FBPA inh = inhibitors of Giardia lamblia fructose-1,6-bisphosphate aldolase. purified Giardia FBPA. 290,000 compounds, 0.71% hits. Potency, µM (series often up to 59.6 µM), actives largely listed as inhibitors. A8B2U2; also: nearly all actives have a fitted effect of over 55% in size
Target sequence (A8B2U2 whole entry, looked up): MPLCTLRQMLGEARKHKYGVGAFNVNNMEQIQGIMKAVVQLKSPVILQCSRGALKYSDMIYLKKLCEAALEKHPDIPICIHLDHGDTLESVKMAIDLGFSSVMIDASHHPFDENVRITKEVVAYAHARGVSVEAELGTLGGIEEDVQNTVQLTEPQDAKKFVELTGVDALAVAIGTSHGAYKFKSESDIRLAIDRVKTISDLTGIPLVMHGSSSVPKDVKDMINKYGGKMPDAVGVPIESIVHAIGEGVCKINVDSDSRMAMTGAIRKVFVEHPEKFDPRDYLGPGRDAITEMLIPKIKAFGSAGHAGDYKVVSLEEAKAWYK
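Giardia FBPA (40 nM reagent) was preincubated 10 min at RT with compound (up to 57.5 uM final), then substrate plus GAPDH/TPI/NAD/arsenate coupling system with diaphorase/resazurin was added; resorufin fluorescence (525/598 nm) was read after 20 min.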
RE007 growth inh = less growth of the S. pombe RE007 Vpr strain | S. pombe RE007 Vpr strain, BacTiter-Glo ATP luminescence, 24 h | Potency, µM (highest dose often 92.2 µM), usual class: inhibitors | 360,000 compounds, 0.21% hits; active = well fitted falling curve with a large enough effect; inconclusive = small, poorly fitted or top-dose-only effect; inactive = no such curve, though single readings can be large or run the other way; also: nearly all actives have a fitted effect of over 50% in size
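Fission yeast RE007 carrying one integrated HIV-1 vpr copy, seeded at OD 0.01 in PMG+AL medium with 23 nL pinned compound. Grown 24 h at 30 degrees; viability read by BacTiter-Glo luminescence after 5 min.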
Shiga toxin inh = blocks Shiga toxin action in Vero cells; Vero cells, Shiga toxin protein synthesis inhibition reporter; inhibition, % at 38.7 µM; 290,000 compounds, 9.2% hits; in the data active = inhibition mostly above about 28%, no sharp cut-off; inactive = mostly below about 43%
CHX counter = counter-screen hit for Shiga toxin inhibitors, cycloheximide; cell reporter, cycloheximide protein synthesis inhibition counterscreen; max response, %; 300,000 compounds, 12% hits; AID 2314; in the data active = max response mostly above about 13%, no sharp cut-off; inactive = mostly below about 14%; also: read at 38.3 µM for the half of the compounds with a filed dose
Large screens that a line does not name were inactive. Unless noted, calls follow the shape of the dose curve; as a rule, active = well fitted curve in the direction sought with a large enough effect; inconclusive = small, poorly fitted or top-dose-only effect, or another doubt; inactive = no such curve, though single readings can be large; an effect the other way counts as inactive or inconclusive.

COCCNC(=O)C(c1ccncc1)N(Cc1ccccc1)C(=O)Cn1nnc2ccccc21 (stereo unspecified)	Shiga toxin inh 42, CHX counter 33
O=C1S/C(=C\C=C\c2ccco2)C(=O)N1c1ccccc1	Shiga toxin inh 59, CHX counter 38
CCN(CC)S(=O)(=O)c1ccc(/C=C/C(=O)Nc2cccc(F)c2)cc1	CHX counter 33
O=C(Nc1ccc2c(c1)Cc1ccccc1-2)c1cc2ccccc2o1	none (no result: LmPK inh, Giardia FBPA inh, Shiga toxin inh, CHX counter)
CCOc1cc(C(=O)Nc2cccnc2)cc(OCC)c1OCC	none
COc1ccc(Nc2nc(-c3cc4cccc(OC)c4oc3=O)cs2)cc1	CHX counter 21
CC[C@@H](c1ccccc1)n1c(=O)n2n(c1=O)[C@H]1[C@H](O)[C@H]3O[C@H]3C(=O)[C@H]1CC2	none (no result: TbPYK inhibitor, LmPK inh, RE007 growth inh, Shiga toxin inh, CHX counter)
Cc1ccc2sc(N(CCCN(C)C)C(=O)c3nc4ccccc4s3)nc2c1C	none
CCOC(=O)C1CCN(C2CCN(C(=O)c3oc4c(C)c(C)ccc4c3C)CC2)CC1	Shiga toxin inh 82, CHX counter 19 (no result: Giardia FBPA inh)
Cc1ccccc1CNC(=O)C(C)n1nc(C)n2c(cc3occc32)c1=O (stereo unspecified)	none (no result: LmPK inh, Giardia FBPA inh, RE007 growth inh, Shiga toxin inh, CHX counter)
Cc1ccccc1-c1csc(C(O)c2ccc(F)c(F)c2)n1 (stereo unspecified)	none (no result: LmPK inh, Giardia FBPA inh, Shiga toxin inh, CHX counter)
O=C(Nc1ccccc1)Nc1ccc(Br)cc1F	Shiga toxin inh 110, CHX counter 31
O=C(Nc1ccc(-c2csc(-c3ccccc3)n2)cc1)c1ccccc1	none
Cc1cccc(C(=O)NC(=O)Nc2c(C)cc(C)nc2C)c1	Shiga toxin inh 58, CHX counter 21
COc1ccc(NCc2nc3ccccc3n2C)cc1	Shiga toxin inh 66, CHX counter 35
CC(=O)Nc1ccccc1C(=O)OCC(=O)c1ccc2ccccc2c1	Shiga toxin inh 76, CHX counter 28 (no result: Giardia FBPA inh)
O=C(CCCOc1ccccc1)N1CCN(c2ccccc2)CC1	none
Cc1ccc(-c2cnc(NCc3cc4c(cc3[N+](=O)[O-])OCO4)n2C)cc1C	none
CC(C)OC(=O)c1ccc2nc3ccccc3nc2c1	Shiga toxin inh 125, CHX counter 87
COc1ccccc1/C=N/NC(=O)c1csc(C)c1C	Shiga toxin inh 39.4, CHX counter 15.4
COc1cc(C=O)ccc1OCCSc1ccc(Cl)cc1	Shiga toxin inh 70.0, CHX counter 22.2
CCCCNC(=O)C1(C)CCN1C(=O)c1cc(-c2ccccc2)cs1 (stereo unspecified)	none (no result: LmPK inh, Giardia FBPA inh, Shiga toxin inh, CHX counter)
COc1ccc(C(=O)NNC2=CC(=O)CC(C)(C)C2)cc1OC	none
CNC(=S)NNC(=O)c1cc(-c2cccnc2)nc2ccccc12	RE007 growth inh inconclusive (no result: Giardia FBPA inh)
Cc1cc(NC(=O)Cc2ccccc2)cc(-c2nc3ccccc3o2)c1O	none (no result: LmPK inh, Giardia FBPA inh, RE007 growth inh, Shiga toxin inh, CHX counter)
Cc1nc2ccc(S(=O)(=O)Nc3cccc(-c4nc5cccnc5s4)c3)cc2s1	none
CC(C)(C)c1ccc(C(=O)Nc2cc(-c3ccccc3)nn2-c2ccccc2)cc1	none (no result: LmPK inh, Giardia FBPA inh, RE007 growth inh, Shiga toxin inh, CHX counter)
CC(Oc1ccc(O)cc1)(P(=O)(O)O)P(=O)(O)O	none (no result: TbPYK inhibitor, LmPK inh, RE007 growth inh, Shiga toxin inh, CHX counter)
CCC(=O)Nc1cc2nn(-c3ccc(C)cc3)nc2cc1C	Shiga toxin inh 109.0, CHX counter 44.1
Cc1cc(C(=O)N2CCN(S(C)(=O)=O)CC2)sc1-c1ccccc1	none
OC(CCN1CCCCC1)c1ccc(-c2ccccc2)cc1 (stereo unspecified)	Shiga toxin inh 72, CHX counter 52
CCCCn1nnc(NC(=O)c2ccc(-c3cccc([N+](=O)[O-])c3)o2)n1	none (no result: TbPYK inhibitor, RE007 growth inh)
CCOc1ccc2cc(C3CC(c4ccco4)=NN3S(=O)(=O)c3ccccc3)c(Cl)nc2c1 (stereo unspecified)	Shiga toxin inh 68, CHX counter 19
CN[C@H]1C[C@@H](c2ccccc2)N(C(C)=O)C[C@H]1CO	none (no result: LmPK inh, Giardia FBPA inh, Shiga toxin inh, CHX counter)
Cn1c(-c2ccc3c(c2)OCO3)cnc1NCc1ccccc1Cl	Giardia FBPA inh inconclusive, Shiga toxin inh 73, CHX counter 33
Cc1ccc(NC2=C/C(=N/S(=O)(=O)c3cccs3)c3ccccc3C2=O)cc1C	Giardia FBPA inh inconclusive, Shiga toxin inh 50, CHX counter 31 (no result: RE007 growth inh)
C(=C\c1ccccc1)/C=N/N1CCN(Cc2ccccc2)CC1	Shiga toxin inh 43, CHX counter 27
Cc1cccc(NC(=O)Nc2cccc(F)c2)n1	Shiga toxin inh 79, CHX counter 52
Cn1c(-c2ccc3c(c2)OCO3)cnc1NCc1cccc(Cl)c1	Giardia FBPA inh inconclusive
Brc1cccc(Cn2c(-c3cncs3)nc3ccccc32)c1	Shiga toxin inh 32
COc1ccc(-c2cc(C(F)(F)F)nc(S(=O)(=O)CCCC(=O)Nc3cc(C)on3)n2)cc1OC	CHX counter 25
CCc1cccc(C)c1NC(=O)c1cnn(-c2ccc(F)cc2)c1-n1cccc1	none (no result: LmPK inh, Giardia FBPA inh, RE007 growth inh, Shiga toxin inh, CHX counter)
COc1ccc(Nc2cc(C(=O)NCCCN3CCN(c4ccc(OC)cc4)CC3)c3ccccc3n2)cc1	none (no result: LmPK inh, Giardia FBPA inh, RE007 growth inh, Shiga toxin inh, CHX counter)
O=C(Nc1ccc(C(F)(F)F)cn1)Nc1cccs1	Shiga toxin inh 35, CHX counter 26
Cc1cc(N/N=C/c2ccccc2)nc(NCc2ccccc2)n1	CHX counter 24
Oc1ccccc1C=NCCN1CCN(CCN=Cc2ccccc2O)C1c1ccccc1O (stereo unspecified)	none (no result: LmPK inh, Giardia FBPA inh, Shiga toxin inh, CHX counter)
COc1ccccc1NC(=O)c1ccc2ccccc2c1	Shiga toxin inh 68, CHX counter 54 (no result: TbPYK inhibitor, LmPK inh, Giardia FBPA inh, RE007 growth inh)
